Source: article PMC5540273 (PLoS ONE, 2017)

What was measured:
Details in all cases: concentration: 1 μM, replicates: in singlicate; n = 1
STK36 = test system: STK36
STK39 = test system: STK39
SYK = test system: SYK
SgK110 = test system: SgK110
TAK1 = test system: T1, TAK1
T1 construct: gene MAP3K7

TAOK1 = test system: TAOK1
TAOK2 = test system: TAOK2
TAOK3 = test system: TAOK3
TBK1 = test system: TBK1
TEC = test system: TEC
TESK1 = test system: TESK1
TGFBR1 = test system: TGFBR1
TGFBR2 = test system: TGFBR2
TIE1 = test system: TIE1
TIE2 = test system: T2, TIE2
T2 construct: gene TEK

TLK1 = test system: TLK1
TLK2 = test system: TLK2
TNIK = test system: TNIK
TNK1 = test system: TNK1
TNK2 = test system: TNK2
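Note: KINOMEscan kinase panel screen.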

C[C@@H]1CC[C@@H](C(=O)Nc2ccccc2)CN1c1cc(-c2ccc3c(N)n[nH]c3c2)nc(N)n1 [GSK2286062]
%Inh (STK36): 0%
%Inh (STK39): 0%
%Inh (SYK): 30%
%Inh (SgK110): 0%
%Inh (TAK1): 0%
%Inh (TAOK1): 0%
%Inh (TAOK2): 0%
%Inh (TAOK3): 10%
%Inh (TBK1): 17%
%Inh (TEC): 0%
%Inh (TESK1): 29%
%Inh (TGFBR1): 0%
%Inh (TGFBR2): 0%
%Inh (TIE1): 0%
%Inh (TIE2): 22%
%Inh (TLK1): 0%
%Inh (TLK2): 4%
%Inh (TNIK): 0%
%Inh (TNK1): 0%
%Inh (TNK2): 0%

O=c1[nH]cc(-c2ccc(N3CCOCC3)cc2)c2sc(-c3cn[nH]c3)cc12 [GSK2276055]
%Inh (STK36): 0%
%Inh (STK39): 3%
%Inh (SYK): 0%
%Inh (SgK110): 0%
%Inh (TAK1): 53%
%Inh (TAOK1): 68%
%Inh (TAOK2): 5%
%Inh (TAOK3): 21%
%Inh (TBK1): 25%
%Inh (TEC): 0%
%Inh (TESK1): 55%
%Inh (TGFBR1): 0%
%Inh (TGFBR2): 0%
%Inh (TIE1): 0%
%Inh (TIE2): 0%
%Inh (TLK1): 25%
%Inh (TLK2): 19%
%Inh (TNIK): 10%
%Inh (TNK1): 0%
%Inh (TNK2): 0%

COc1cc(Nc2nccc(N3CCC(NC(=O)Nc4cccc(C(C)=O)c4)C3)n2)cc(OC)c1OC (stereo not drawn) [GSK1379753]
%Inh (STK36): 30%
%Inh (STK39): 0%
%Inh (SYK): 28%
%Inh (SgK110): 0%
%Inh (TAK1): 0%
%Inh (TAOK1): 0%
%Inh (TAOK2): 0%
%Inh (TAOK3): 0%
%Inh (TBK1): 28%
%Inh (TEC): 0%
%Inh (TESK1): 1%
%Inh (TGFBR1): 0%
%Inh (TGFBR2): 0%
%Inh (TIE1): 27%
%Inh (TIE2): 1%
%Inh (TLK1): 0%
%Inh (TLK2): 0%
%Inh (TNIK): 0%
%Inh (TNK1): 21%
%Inh (TNK2): 19%

COc1cccc(C2=C(Nc3ccc(Cl)c(C(=O)O)c3)C(=O)NC2=O)c1 [SB-390769]
%Inh (STK36): 0%
%Inh (STK39): 13%
%Inh (SYK): 34%
%Inh (SgK110): 57%
%Inh (TAK1): 0%
%Inh (TAOK1): 100%
%Inh (TAOK2): 100%
%Inh (TAOK3): 100%
%Inh (TBK1): 100%
%Inh (TEC): 0%
%Inh (TESK1): 20%
%Inh (TGFBR1): 0%
%Inh (TGFBR2): 6%
%Inh (TIE1): 25%
%Inh (TIE2): 17%
%Inh (TLK1): 5%
%Inh (TLK2): 0%
%Inh (TNIK): 0%
%Inh (TNK1): 0%
%Inh (TNK2): 17%

O=C(O)C(F)(F)F.O=C(O)C(F)(F)F.O=c1[nH]ccc2nc(N[C@@H]3CCCNC3)nc(Nc3ccc(S(=O)(=O)N4CCOCC4)cc3)c12 [GSK2177277]
%Inh (STK36): 26%
%Inh (STK39): 90.6%
%Inh (SYK): 93.1%
%Inh (SgK110): 95%
%Inh (TAK1): 99.9%
%Inh (TAOK1): 99.8%
%Inh (TAOK2): 82%
%Inh (TAOK3): 99.5%
%Inh (TBK1): 90%
%Inh (TEC): 38%
%Inh (TESK1): 0%
%Inh (TGFBR1): 32%
%Inh (TGFBR2): 0%
%Inh (TIE1): 66%
%Inh (TIE2): 0%
%Inh (TLK1): 94.3%
%Inh (TLK2): 98.2%
%Inh (TNIK): 99.5%
%Inh (TNK1): 73%
%Inh (TNK2): 26%

CC(=O)Nc1nc2cnc(Nc3cc(NC(=O)c4cccc(C5(C#N)CC5)c4Cl)ccc3C)nc2s1
%Inh (STK36): 0%
%Inh (STK39): 0%
%Inh (SYK): 5%
%Inh (SgK110): 19%
%Inh (TAK1): 3%
%Inh (TAOK1): 0%
%Inh (TAOK2): 0%
%Inh (TAOK3): 0%
%Inh (TBK1): 0%
%Inh (TEC): 0%
%Inh (TESK1): 0%
%Inh (TGFBR1): 4%
%Inh (TGFBR2): 0%
%Inh (TIE1): 7%
%Inh (TIE2): 8%
%Inh (TLK1): 14%
%Inh (TLK2): 0%
%Inh (TNIK): 16%
%Inh (TNK1): 88%
%Inh (TNK2): 0%

Nc1ncnc2c1nc(-c1ccccc1)n2-c1ccccc1 [SKF-97293]
%Inh (STK36): 7%
%Inh (STK39): 0%
%Inh (SYK): 6%
%Inh (SgK110): 0%
%Inh (TAK1): 35%
%Inh (TAOK1): 38%
%Inh (TAOK2): 6%
%Inh (TAOK3): 25%
%Inh (TBK1): 24%
%Inh (TEC): 8%
%Inh (TESK1): 19%
%Inh (TGFBR1): 9%
%Inh (TGFBR2): 4%
%Inh (TIE1): 9%
%Inh (TIE2): 11%
%Inh (TLK1): 0%
%Inh (TLK2): 19%
%Inh (TNIK): 0%
%Inh (TNK1): 8%
%Inh (TNK2): 0%

Cc1occc1-c1ncc(OC[C@@H](N)Cc2c[nH]c3ccccc23)cc1-c1ccc2[nH]nc(C)c2c1.O=C(O)C(F)(F)F [GSK682037]
%Inh (STK36): 0%
%Inh (STK39): 15%
%Inh (SYK): 0%
%Inh (SgK110): 0%
%Inh (TAK1): 97.9%
%Inh (TAOK1): 97.7%
%Inh (TAOK2): 36%
%Inh (TAOK3): 83%
%Inh (TBK1): 0%
%Inh (TEC): 0%
%Inh (TESK1): 19%
%Inh (TGFBR1): 0%
%Inh (TGFBR2): 0%
%Inh (TIE1): 18%
%Inh (TIE2): 0%
%Inh (TLK1): 0%
%Inh (TLK2): 0%
%Inh (TNIK): 97.2%
%Inh (TNK1): 15%
%Inh (TNK2): 0%

CCn1c(-c2nonc2N)nc2c(C#CC(C)(C)O)ncc(OCCCCN)c21.O=C(O)C(F)(F)F.O=C(O)C(F)(F)F [GSK507274]
%Inh (STK36): 0%
%Inh (STK39): 11%
%Inh (SYK): 4%
%Inh (SgK110): 0%
%Inh (TAK1): 0%
%Inh (TAOK1): 40%
%Inh (TAOK2): 8%
%Inh (TAOK3): 0%
%Inh (TBK1): 31%
%Inh (TEC): 0%
%Inh (TESK1): 57%
%Inh (TGFBR1): 0%
%Inh (TGFBR2): 0%
%Inh (TIE1): 5%
%Inh (TIE2): 44%
%Inh (TLK1): 0%
%Inh (TLK2): 0%
%Inh (TNIK): 0%
%Inh (TNK1): 0%
%Inh (TNK2): 11%
